Data taken from PubChem BioAssay AID1159580 (chemical genetic matrix, 2015).
Values joined by “and” are separate entries in the source; they are usually repeats but may differ in a detail not shown here. Equal entries are not always repeated. Screen size: about 5,500 compounds; about 2,000 (36%) were called active. Not shown: some 18% with an inconclusive outcome. Rule as the data show it: active = normalized growth mostly below about 0.91 (no sharp cut-off); inconclusive = no clear call, values can overlap the other calls; inactive = mostly above about 0.92. This is one part of the list.

Experiment: chemical genetic growth profiling, strain panel (AID 1159580);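 also: tested at 20 µM; growth read once vehicle control cultures reached saturation at 30 °C; 1 = growth at the plate median or of vehicle wells; lower values mean less growth of the strain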
Conditions: S. cerevisiae deletion strains, growth OD

Measured: normalized growth

O=C1CN(/N=C\c2ccc([N+](=O)[O-])o2)C(=O)N1
active: locus YDR392W, strain spt3, stronger effect = lower value 0.68 | locus YER155C, strain BEM2 (second series), stronger effect = lower value 0.854
inactive: locus YAL013W, strain DEP1, stronger effect = lower value 0.993 | locus YAL021C, strain ccr4, stronger effect = lower value 0.98 | locus YAL026C, strain drs2, stronger effect = lower value 0.956 | locus YAL030W, strain snc1, stronger effect = lower value 0.986 | locus YBL061C, strain skt5, stronger effect = lower value 0.987 | locus YBR009C, strain hhf1, stronger effect = lower value 0.977 | locus YBR021W, strain FUR4, stronger effect = lower value 0.997 | locus YBR023C, strain chs3, stronger effect = lower value 0.982 | locus YBR171W, strain sec66, stronger effect = lower value 0.982 | locus YBR229C, strain ROT2, stronger effect = lower value 1.01 | locus YBR231C, strain swc5, stronger effect = lower value 0.977 | locus YBR279W, strain paf1, stronger effect = lower value 0.97 | locus YCL011C, strain gbp2, stronger effect = lower value 0.964 | locus YCL016C, strain dcc1, stronger effect = lower value 0.99 | locus YCL029C, strain bik1, stronger effect = lower value 1.01 | locus YCL061C, strain MRC1, stronger effect = lower value 0.986 | locus YCL069W, strain vba3, stronger effect = lower value 0.956 | locus YCR088W, strain abp1, stronger effect = lower value 0.966 | locus YDL005C, strain med2, stronger effect = lower value 0.967 | locus YDL035C, strain GPR1, stronger effect = lower value 0.978 | locus YDL040C, strain nat1, stronger effect = lower value 0.97 | locus YDL074C, strain BRE1, stronger effect = lower value 0.914 | locus YDL101C, strain DUN1, stronger effect = lower value 0.995 | locus YDL134C, strain PPH21, stronger effect = lower value 1 | locus YDL185W, strain tfp1, stronger effect = lower value 0.99 | locus YDL192W, strain arf1, stronger effect = lower value 0.991 | locus YDR001C, strain nth1, stronger effect = lower value 0.975 | locus YDR069C, strain doa4, stronger effect = lower value 0.94 | locus YDR101C, strain arx1, stronger effect = lower value 0.976 | locus YDR137W, strain rgp1, stronger effect = lower value 1.02 | locus YDR150W, strain NUM1, stronger effect = lower value 1 | locus YDR159W, strain sac3, stronger effect = lower value 0.954 | locus YDR162C, strain NBP2, stronger effect = lower value 0.99 | locus YDR195W, strain ref2 0.979 | locus YDR297W, strain sur2, stronger effect = lower value 0.983 | locus YDR318W, strain mcm21, stronger effect = lower value 0.973 | locus YDR334W, strain swr1, stronger effect = lower value 0.976 | locus YDR335W, strain msn5, stronger effect = lower value 0.986 | locus YDR388W, stronger effect = lower value 0.995 | locus YDR502C, strain sam2, stronger effect = lower value 0.974 | locus YEL003W, strain gim4, stronger effect = lower value 0.942 | locus YEL037C, strain rad23, stronger effect = lower value 0.963 | locus YEL061C, strain CIN8 (second series), stronger effect = lower value 0.969 | locus YEL061C, strain CIN8, stronger effect = lower value 0.996 | locus YER015W, strain faa2, stronger effect = lower value 0.961 | locus YER016W, strain bim1, stronger effect = lower value 0.96 | locus YER110C, stronger effect = lower value 0.99 | locus YER111C, strain swi4, stronger effect = lower value 0.981 | locus YER155C, strain BEM2, stronger effect = lower value 0.998 | locus YER167W, strain BCK2, stronger effect = lower value 0.985 | locus YFR010W, strain ubp6, stronger effect = lower value 0.942 | locus YGL078C, strain dbp3, stronger effect = lower value 0.977 | locus YGL086W, strain mad1, stronger effect = lower value 0.977 | locus YGL167C, strain pmr1, stronger effect = lower value 0.983 | locus YGL173C, strain kem1, stronger effect = lower value 0.987 | locus YGL227W, strain vid30, stronger effect = lower value 0.979 | locus YGL240W, strain doc1, stronger effect = lower value 0.922 | locus YGL248W, strain PDE1, stronger effect = lower value 1 | locus YGL253W, strain hxk2, stronger effect = lower value 0.976 | locus YGR078C, strain PAC10, stronger effect = lower value 0.975 | locus YGR135W, strain pre9, stronger effect = lower value 0.963 | locus YGR229C, strain SMI1, stronger effect = lower value 0.958 | locus YGR252W, strain gcn5, stronger effect = lower value 0.804 | locus YHR013C, strain ard1, stronger effect = lower value 0.942 | locus YHR027C, strain rpn1, stronger effect = lower value 0.985 | locus YHR030C, strain SLT2, stronger effect = lower value 0.991 and 0.902 | locus YHR079C, strain IRE1 (second series), stronger effect = lower value 0.989 | locus YHR079C, strain IRE1, stronger effect = lower value 0.91 | locus YHR094C, strain hxt1, stronger effect = lower value 0.999 | locus YHR129C, strain ARP1, stronger effect = lower value 1 | locus YHR142W, strain chs7, stronger effect = lower value 0.946 | locus YHR200W, strain rpn10, stronger effect = lower value 0.985 | locus YIL066C, strain RNR3, stronger effect = lower value 1.01 | locus YIL073C, strain SPO22, stronger effect = lower value 0.969 | locus YIL125W, strain kgd1, stronger effect = lower value 0.987 | locus YIR030C, strain dcg1, stronger effect = lower value 0.994 | locus YJL092W, strain hpr5, stronger effect = lower value 0.971 | locus YJL095W, strain BCK1 (second series), stronger effect = lower value 0.982 | locus YJL095W, strain BCK1, stronger effect = lower value 0.969 and 0.892 | locus YJL115W, strain asf1, stronger effect = lower value 0.951 | locus YJL129C, strain trk1, stronger effect = lower value 0.968 | locus YJL134W, strain LCB3, stronger effect = lower value 1 | locus YJL154C, strain vps35, stronger effect = lower value 0.971 | locus YJL164C, strain tpk1, stronger effect = lower value 0.957 | locus YJL166W, strain qcr8, stronger effect = lower value 0.964 | locus YJL168C, strain set2, stronger effect = lower value 0.989 | locus YJL187C, strain SWE1 (second series), stronger effect = lower value 1.01 | locus YJL187C, strain SWE1, stronger effect = lower value 0.973 | locus YJR043C, strain POL32, stronger effect = lower value 0.979 | locus YJR066W, strain TOR1, stronger effect = lower value 0.87
